aSyn 5UTR act = Activators working through SNCA 5'UTR binding (MLPCN) | alpha-synuclein 5'UTR reporter, activators screen | activity score, % (tested at 7.5 µM), hits read low | actives 7.1% (n = 300,000) | AID 1814; in the data active = activity score below about -60%
Numbers without * were called inactive. Not all results are given here.

SMILES | aSyn 5UTR act
Cc1ccc(-c2nnc3c(C(F)(F)F)nc4ccccc4n23)cc1 | 70.6
N#Cc1nc(-c2cccc3ccccc23)oc1NCCN1CCCCC1 | -63.3*
Cc1cc(NC(=O)c2cnn3cccnc23)no1 | -83.2*
O=C(NCCc1ccc(Cl)cc1)c1ccc2nccnc2c1 | -108.7*
C/C(CC(=O)Nc1cccc2c1CCCC2)=N\NC(=O)c1ccccc1N | -109.8*
Clc1nc(-c2cccnc2)nc2scc(-c3ccccc3)c12 | -134.3*
Cc1ccsc1C(=O)NN=C1CCCCCC1 | -127.5*
N=C1/C(=C/c2ccc(OCc3ccccc3)cc2)C(=O)N=C2SC(CC(=O)N3CCOCC3)=NN12 | -95.1*
COc1ccc(/C=C/c2ccncc2)cc1 | -96.2*
O=C(NNC(=S)Nc1cccc2ccccc12)c1cccc(Br)c1 | -79.1*
COC(=O)[C@@H](C)NC(=O)c1ccc2oc(CCc3ccccc3)nc2c1 | -168.6*
c1ccc(NCC2OCc3ccccc3CO2)cc1 | -147.0*
COc1ccc(OC)c(Nc2cc(C)nc3ccc(C)cc23)c1 | 62.9
O=C(N/N=C/c1ccc(Br)o1)c1ccc2c(c1)OCCO2 | -122.8*
COc1cc(C(=S)N2CCCC2)ccc1OS(=O)(=O)c1ccc(NC(C)=O)cc1 | -64.2*
O=C(Nc1ccc(Cl)cc1)C(Cl)C(=O)c1ccccc1 (stereo not given) | -79.2*
CCOC(=O)CC1COCCN1C(=O)c1ccc2oc(Cc3ccccc3)nc2c1 (stereo not given) | -131.6*
O=C(/C=C/c1c[nH]c2ccccc12)c1ccccc1 | -330.2*
Cc1ccccc1NC(=S)c1ccc2ccccc2n1 | -109.8*
Cc1cc(OCc2cc(C(=O)N(C)C3CCOC3)no2)cc(C)c1Cl (stereo not given) | -106.9*
COC(=O)c1ccc(CN2C(=O)NC3(CCC(C)CC3)C2=O)cc1 (stereo not given) | -70.0*
CCC(=O)Nc1ccc(NC(=O)c2cccc(OC)c2)nc1 | -171.5*
Cc1ccc(/C=N/N2CCOCC2)s1 | -101.4*
Cc1nc(S(=O)(=O)N(C)Cc2ccccc2)c(C#N)c(C)c1Cl | -117.8*
CCCN1CCC(=NNc2ccc(C(=O)O)cc2)CC1 | -112.6*
SMILES | aSyn 5UTR act
CCSc1nnc2c(n1)[nH]c1c(C)cccc12 | -208.0*
Cc1cccc(OCC(=O)O/N=C(\N)c2ccccn2)c1C | -172.3*
CC(C)CNC(=O)c1cc(-c2ccc3c(c2)OCO3)on1 | -100.2*
Cc1ccc(S(=O)(=O)Nc2cc(Cl)c(O)c3ncccc23)cc1 | 77.2
COc1cccc(NC(=O)c2ccc(OC(F)(F)F)cc2)c1 | -153.2*
CCOC(=O)c1ccccc1NC1c2ccccc2C(=O)N1c1ccc(C)cn1 (stereo not given) | -85.3*
CC1CN(S(=O)(=O)c2ccc(C(=O)NCCCn3ccnc3)cc2)CC(C)O1 (stereo not given) | 104.6
Cn1sc(NC(=O)c2ccc(Cl)cc2)nc1=O | -115.1*
Cc1sc(N/N=C/c2cccs2)nc1-c1ccccc1 | -211.3*
Cc1c(/C=N/Nc2ccc(C(=O)O)cc2)c2ccccc2n1C | -118.8*
CCOC(=O)c1ccccc1NC(=O)CSc1nc2ccccc2o1 | -87.6*
COc1ccc(NC(=O)c2ccccc2NC(=O)CSc2ccccc2)cc1 | -78.9*
O=c1c2cc(N3CCOCC3)ccc2[nH]c(=S)n1Cc1ccc(Cl)cc1 | -121.5*
CCCC(=O)Nc1ccc(-c2csc(-c3cccnc3)n2)cc1 | -114.3*
O=C(CSc1n[nH]c(-c2ccccn2)n1)Nc1cccc(Cl)c1 | 86.4
O=C(OCc1nnc(-c2ccc(Cl)cc2)o1)C12CC3CC(CC(O)(C3)C1)C2 | -204.6*
Cc1ccnc(NC(=O)c2sc3cc(Cl)ccc3c2Cl)c1 | -139.6*
Cc1cc(C)c2nc(NNC(=O)c3ccc(S(=O)(=O)N4CCc5ccccc5C4)cc3)sc2c1 | 75.3
Cc1ccc(C(=O)N/N=C/C2=Cc3ccccc3OC2C)cc1 (stereo not given) | -70.9*
CCc1cc2c(=O)n(-c3ccccc3)cnc2s1 | -95.5*
O=C(Nc1ccccc1)C1COc2ccccc2O1 (stereo not given) | -81.9*
C/C(=N\OC(=O)NC(C)C)c1sc(-c2ccccc2)nc1C | -140.7*
Cc1cc(N2CCN(C)CC2)nc2ccc(NC(=O)c3ccccc3F)cc12 | -123.0*
c1ccc(Nc2ccccc2Nc2ccccn2)nc1 | -63.0*
CC1CCc2c(sc(/N=C/c3cccnc3)c2C(N)=O)C1 (stereo not given) | -102.8*
SMILES | aSyn 5UTR act
Cc1cc(OCc2nc(-c3cccnc3)no2)c(C)cc1Br | -68.5*
COc1cc2ccccc2cc1C(=O)Nc1ccccc1Cl | -138.7*
Cc1csc2nc(CSc3ccc(Cl)cc3)cn12 | -102.9*
Cc1ccc(C2=Nc3ccccc3N=C(C(Cl)Cl)C2)cc1 | -76.0*
CN(C)c1ccc(C(=O)c2ccccc2C(=O)O)cc1[N+](=O)[O-] | -77.1*
O=C(Nc1ccc(F)cc1)Nc1ccc(N2CCOCC2)c2nonc12 | -145.0*
N#Cc1ccc(OCc2noc(-c3ccsc3)n2)cc1 | -80.9*
CCc1[nH]nc(C(=O)N/N=C/c2ccncc2)c1C | -70.3*
COc1ccc(/C(C)=N/Nc2ccc(F)cc2F)c(O)c1 | -96.7*
C(=N\N=C\c1cccs1)/c1cccs1 | -177.9*
CCSc1nnc(NC(=O)C2Cc3ccccc3CN2S(=O)(=O)CC)s1 (stereo not given) | -87.6*
COc1nn(-c2ccccc2)c(=O)c(Cl)c1Cl | -347.4*
Cc1ccc(Cl)c(OCC(=O)Nc2cccnc2)c1 | -115.9*
Cn1c(C(=O)Nc2ccc3c(c2)OCO3)cc2sccc21 | -244.7*
CN(C(=O)/C=C/c1ccc([N+](=O)[O-])s1)c1ccccc1 | -81.7*
COC(=O)c1c(NC(=O)c2cccs2)sc2c1CCC(C)C2 (stereo not given) | -112.9*
Cc1cccc(NC(=O)c2ccc(N3CCOCC3)c([N+](=O)[O-])c2)n1 | -114.7*
CN(C)c1ncc(C2=C(Cl)C(=O)C(N3CCCC3)=C(Cl)C2=O)s1 | -69.9*
COc1ccccc1Nc1nc(-c2sc(NC(=O)c3cccc(Cl)c3)nc2C)cs1 | -85.5*
O=[N+]([O-])c1cc(/C=N/n2cnnc2)ccc1N1CCCC1 | 65.5
CN(C)c1ccc(/C=C(/C#N)C(=O)NCc2ccccc2)o1 | -96.2*
O=C(N/N=C/c1ccccc1F)NC12CC3CC(CC(C3)C1)C2 | -114.8*
Cc1cc(N2CCN(Cc3cn(C)nc3-c3cccc(Cl)c3)CC2)cc(C)n1 | 71.6
Cc1cc(C)nc(SCC(=O)OCC(=O)Nc2nc3ccccc3s2)n1 | -69.8*
CCCCOC(=O)c1ccc(NC(=O)C2CCCO2)cc1 (stereo not given) | -75.0*
SMILES | aSyn 5UTR act
Cc1ccc(NC(=O)Cn2nnc3ccccc3c2=O)cc1 | -93.0*
CC(=O)Nc1nc(C)c(-c2nc3ccc([N+](=O)[O-])cc3[nH]2)s1 | -81.0*
COc1ccc(/C=C/C(=O)c2ccc(NC(=O)c3cccs3)cc2)cc1OC | -93.6*
O=C(Nc1cccc(F)c1)Nc1cccc(Cl)c1 | -84.3*
NC(=O)c1ccsc1NC(=O)c1ccc(S(=O)(=O)N2CCCC2)cc1 | -102.7*
COc1ccc(/C=C/C(=O)NC2=NCCS2)cc1OC | -147.7*
CCOC(=O)c1sc(NC(=O)c2ccc(C)o2)nc1C | -287.0*
CC(C)n1nnc(-c2ccc(OCc3ccccc3F)cc2)n1 | -99.7*
CCN(CC)c1ccc(NC(=O)Nc2ccccc2C(F)(F)F)cc1 | -79.7*
Cc1ccc(-c2csc(N=C(N)N)n2)cc1 | -116.1*
CCOC(=O)c1c(N/N=C/c2ccncc2)n[nH]c1C | -81.2*
CCCSc1nnc(-c2c[nH]c3ccccc23)n1C | -78.1*
N#Cc1nc(-c2ccccc2F)oc1NCCc1ccccn1 | -81.3*
C(=N\Nc1ncnc2ccccc12)/c1ccccc1 | -212.4*
O=S(=O)(c1ccc(Cl)cc1)N1CCN(Cc2ccc(O)c3ncccc23)CC1 | 77.2

Screens from PubChem BioAssay.
